Reference: PubChem BioAssay
The source made the active and inactive calls. Unless noted, no rule for the calls is given here.

Experiments:
[1] = compounds binding Alexa647 anti-His antibody – biochemical, small-molecule microarray, 635 nm fluorescence, artefact control for SMM control protein annotation, primary screen (AID 1128); details: higher = more signal;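 also: score merges feature fluorescence with signal-to-noise for each printed compound spot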
[2] = tested on: Human papillomavirus type 1a E7 protein (residues 1-88); assay: HPV1a E7 small-molecule binders, primary screen, biochemical, small-molecule microarray, residues 1-88, 635 nm (AID 1129); details: small-molecule microarray binding, fluorescence 635 nm; higher = more signal
[3] = target: Focal adhesion kinase 1 (Homo sapiens) (UniProt Q05397); assay: PTK2 protein binding on printed compound slides – biochemical, small-molecule microarray, 635/667 nm fluorescence, BSA, DTT, primary screen (AID 1130); details: 635 nm fluorescence, higher = more signal;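 also: composite of spot emission at 667 nm and signal to noise over triplicate slides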
Focal adhesion kinase 1 (Homo sapiens), sequence (Q05397 whole entry, looked up): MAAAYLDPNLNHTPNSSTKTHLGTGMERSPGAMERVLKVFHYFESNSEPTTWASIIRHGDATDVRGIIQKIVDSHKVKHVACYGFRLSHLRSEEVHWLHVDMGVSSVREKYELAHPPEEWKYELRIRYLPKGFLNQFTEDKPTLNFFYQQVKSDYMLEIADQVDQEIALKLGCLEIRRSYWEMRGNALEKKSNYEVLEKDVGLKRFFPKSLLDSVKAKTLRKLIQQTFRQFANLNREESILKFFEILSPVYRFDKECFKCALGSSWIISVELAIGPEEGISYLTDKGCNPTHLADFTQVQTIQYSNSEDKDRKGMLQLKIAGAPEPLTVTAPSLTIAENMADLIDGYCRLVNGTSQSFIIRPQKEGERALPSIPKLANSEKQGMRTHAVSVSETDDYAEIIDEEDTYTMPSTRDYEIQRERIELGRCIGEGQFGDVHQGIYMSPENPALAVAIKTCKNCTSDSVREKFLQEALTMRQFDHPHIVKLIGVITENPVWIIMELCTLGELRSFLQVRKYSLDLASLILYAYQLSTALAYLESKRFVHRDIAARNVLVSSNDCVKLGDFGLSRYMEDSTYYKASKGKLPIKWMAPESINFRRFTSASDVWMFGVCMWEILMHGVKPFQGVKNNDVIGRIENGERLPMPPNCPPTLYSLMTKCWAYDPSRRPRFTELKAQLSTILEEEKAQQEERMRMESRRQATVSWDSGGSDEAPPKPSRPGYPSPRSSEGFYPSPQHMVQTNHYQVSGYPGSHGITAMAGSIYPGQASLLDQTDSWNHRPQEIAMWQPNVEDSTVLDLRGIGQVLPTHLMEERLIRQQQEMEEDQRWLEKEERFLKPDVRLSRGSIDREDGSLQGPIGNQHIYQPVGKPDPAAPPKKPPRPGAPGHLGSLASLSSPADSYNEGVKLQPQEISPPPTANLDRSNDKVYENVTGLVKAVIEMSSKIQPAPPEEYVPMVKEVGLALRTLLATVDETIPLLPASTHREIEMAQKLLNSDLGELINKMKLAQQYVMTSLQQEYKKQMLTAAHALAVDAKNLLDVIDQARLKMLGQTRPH

[4] = tested on: Fibrinogen (Alexa647-labelled); assay: Alexa647-fibrinogen binding to printed small molecules – biochemical, small-molecule microarray, 635/667 nm fluorescence, artefact control for SMM control-protein annotation, profiling panel (AID 1131); details: fibrinogen-A647 binding fluorescence, higher = more signal;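 also: z-score merges 667 nm fluorescence with per-spot signal-to-noise over triplicate slides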
[5] = target: Follistatin (Homo sapiens) (UniProt P19883); assay: FST protein binding to printed compounds – biochemical, small-molecule microarray, 635/667 nm fluorescence, primary screen (AID 1132); details: 635 nm fluorescence, higher = more signal
Follistatin (Homo sapiens), sequence (P19883 whole entry, looked up): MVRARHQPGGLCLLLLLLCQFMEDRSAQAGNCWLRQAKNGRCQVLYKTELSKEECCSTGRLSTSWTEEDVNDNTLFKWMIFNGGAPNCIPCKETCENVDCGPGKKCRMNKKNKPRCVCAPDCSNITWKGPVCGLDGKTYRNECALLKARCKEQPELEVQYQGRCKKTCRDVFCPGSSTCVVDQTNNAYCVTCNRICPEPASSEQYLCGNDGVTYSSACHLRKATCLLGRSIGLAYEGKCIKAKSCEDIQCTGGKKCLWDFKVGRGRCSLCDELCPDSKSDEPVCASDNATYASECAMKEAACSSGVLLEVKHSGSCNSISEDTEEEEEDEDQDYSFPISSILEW

[6] = target: Fibroblast growth factor 2 (Homo sapiens) (UniProt P09038); assay: basic fibroblast growth factor binding to printed compounds – biochemical, small-molecule microarray, 635/667 nm fluorescence, primary screen (AID 1133); details: FGF2, fluorescence 635/667, higher = more signal
Fibroblast growth factor 2 (Homo sapiens), sequence (P09038 whole entry, looked up): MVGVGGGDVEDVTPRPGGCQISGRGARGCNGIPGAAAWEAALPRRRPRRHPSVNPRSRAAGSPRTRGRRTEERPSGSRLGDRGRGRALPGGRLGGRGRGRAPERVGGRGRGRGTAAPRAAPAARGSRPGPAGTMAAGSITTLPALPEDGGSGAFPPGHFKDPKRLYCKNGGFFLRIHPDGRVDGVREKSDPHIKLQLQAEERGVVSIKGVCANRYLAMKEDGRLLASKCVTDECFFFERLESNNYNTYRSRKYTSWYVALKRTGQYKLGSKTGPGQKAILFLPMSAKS

[7] = JC-1 mitochondrial potential readout, lung cancer cells – cell-based, A549, JC-1 fluorescence, basal, 24 h, 100 nL, profiling panel (AID 1138); details: higher = more signal;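 also: A549 lung adenocarcinoma cells under basal conditions with no added stimulus; test concentration not given here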
Lefty1 = Lefty1 protein binding to printed compounds – biochemical, small-molecule microarray, 635/667 nm fluorescence, primary screen (AID 1139); details: fluorescence 635/667, higher = more signal
[8] = tested on: wheat germ agglutinin (Triticum aestivum), Alexa647-labelled; assay: Alexa647-WGA lectin binding to printed small molecules – biochemical, small-molecule microarray, 635/667 nm fluorescence, artefact control for SMM control-protein annotation, profiling panel (AID 1140); details: WGA-A647 binding, 635 nm fluorescence, higher = more signal;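 also: score merges 667 nm feature emission with signal to noise over triplicate slides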
[9] = target: Luciferin 4-monooxygenase (Photinus pyralis) (UniProt P08659); assay: inhibition of purified Photinus pyralis luciferase – biochemical, luminescence, purified enzyme, 2006 set, primary screen (AID 1141); details: purified firefly luciferase, SteadyGlo luminescence, 30 min; higher = more signal, called active from +8 up or from −8 down;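 also: cell-free assay with purified firefly luciferase at 100 ng per well in PBS; test concentration not given here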
Luciferin 4-monooxygenase (Photinus pyralis), sequence (P08659 whole entry, looked up): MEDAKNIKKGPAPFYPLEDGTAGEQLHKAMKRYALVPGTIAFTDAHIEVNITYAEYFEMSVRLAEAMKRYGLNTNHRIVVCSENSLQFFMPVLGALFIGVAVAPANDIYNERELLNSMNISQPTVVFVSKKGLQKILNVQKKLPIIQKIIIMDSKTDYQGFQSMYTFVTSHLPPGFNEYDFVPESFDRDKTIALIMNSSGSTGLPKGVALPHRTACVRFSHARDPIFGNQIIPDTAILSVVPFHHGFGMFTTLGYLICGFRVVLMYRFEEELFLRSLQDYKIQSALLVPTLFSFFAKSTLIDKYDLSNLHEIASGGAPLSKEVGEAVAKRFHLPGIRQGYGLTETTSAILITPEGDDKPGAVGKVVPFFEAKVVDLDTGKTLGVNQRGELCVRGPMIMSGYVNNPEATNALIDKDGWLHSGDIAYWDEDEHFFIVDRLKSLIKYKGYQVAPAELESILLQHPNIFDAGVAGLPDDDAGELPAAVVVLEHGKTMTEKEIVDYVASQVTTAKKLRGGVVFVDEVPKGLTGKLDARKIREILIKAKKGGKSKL

[10] = tested on: Wnt5a (protein binding on small-molecule microarray); assay: small molecules binding Wnt5a protein – biophysical, small-molecule microarray, 635/667 nm fluorescence, primary screen (AID 1142); details: 635 nm fluorescence, higher = more signal;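 also: fluorescence read at 667 nm with signal to noise per printed feature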
[11] = ATP-based viability of Huh7 replicon cells – cell-based, CellTiter-Glo luminescence, basal, 48 h, cytotoxicity control for HCV replication inhibitor project, primary screen (AID 1143); details: higher = more signal, called active from +8 up or from −8 down;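 also: Huh7 hepatoma cells carrying a hepatitis C replication reporter with no stimulus; test concentration not given here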
[12] = Pseudomonas biofilm growth suppression – PAO1 strain, BacTiter-Glo luminescence, LB-PBS, primary screen (AID 1144); details: P. aeruginosa PAO1 biofilm, 12 h, higher = more signal
[13] = basal CRE-LacZ reporter activity in PC12 – cell-based, unstimulated, primary screen (AID 1145); details: no forskolin, luminescence, 4.5 h, higher = more signal, called active from +8 up or from −8 down
[14] = forskolin-driven CRE-LacZ activity in PC12 – cell-based, CRE-LacZ reporter, forskolin-stimulated, primary screen (AID 1146); details: luminescence, 4.5 h, higher = more signal, called active from +8 up or from −8 down;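 also: PC12 cells with 6xCRE LacZ reporter stimulated by forskolin 10 µM; beta-galactosidase reporter signal reflecting CREB driven transcription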
[15] = target: Streptavidin (Streptomyces avidinii) (UniProt P22629); assay: compounds binding control protein streptavidin – biophysical, small-molecule microarray, 635/667 nm fluorescence, artefact control for SMM compound annotation, primary screen (AID 1147); details: higher = more signal;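 also: signal reflects streptavidin binding to arrayed compounds as a control protein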
Streptavidin (Streptomyces avidinii), sequence (P22629 whole entry, looked up): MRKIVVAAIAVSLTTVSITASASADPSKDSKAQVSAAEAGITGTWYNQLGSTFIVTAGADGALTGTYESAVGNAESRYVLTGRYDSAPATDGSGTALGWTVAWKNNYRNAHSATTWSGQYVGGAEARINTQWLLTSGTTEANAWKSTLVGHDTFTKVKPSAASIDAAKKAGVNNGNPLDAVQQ

[16] = probe aInhba binding on compound microarray – biochemical, small-molecule microarray, 635/667 nm fluorescence, primary screen (AID 1148); details: higher = more signal;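 also: score merges 667nm spot fluorescence with signal-to-noise for antibody binding to printed compounds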
Torsin-1A (Homo sapiens) [17] = target: Torsin-1A (Homo sapiens) (UniProt O14656); assay: TOR1A wild-type binding on microarray – cell lysate, small-molecule microarray, lysate, 635/667 nm, primary screen (AID 1149); details: COS7 hTOR1A-WT lysate, 635 nm fluorescence, higher = more signal
Torsin-1A (Homo sapiens), sequence (O14656 whole entry, looked up): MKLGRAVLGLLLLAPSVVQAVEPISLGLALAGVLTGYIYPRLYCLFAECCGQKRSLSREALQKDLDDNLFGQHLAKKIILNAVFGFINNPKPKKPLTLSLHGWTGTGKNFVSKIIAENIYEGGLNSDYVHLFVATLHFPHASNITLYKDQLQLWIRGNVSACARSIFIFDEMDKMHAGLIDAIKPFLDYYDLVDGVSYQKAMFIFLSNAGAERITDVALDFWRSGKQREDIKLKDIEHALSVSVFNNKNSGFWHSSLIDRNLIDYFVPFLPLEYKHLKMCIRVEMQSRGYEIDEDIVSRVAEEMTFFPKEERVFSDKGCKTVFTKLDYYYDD

Torsin-1A (Homo sapiens) [18] = target: Torsin-1A (Homo sapiens) (UniProt O14656); assay: torsin A mutant lysate binding on microarrays – cell lysate, small-molecule microarray, COS7 lysate, 635/667 nm fluorescence, primary screen (AID 1150); details: COS7 hTOR1A mutant lysate, 635 nm fluorescence, higher = more signal;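 also: score pools 667 nm emission and signal to noise measuring lysate protein binding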
[19] = tested on: Sonic hedgehog protein (Shh); assay: Sonic hedgehog microarray binding compounds – biochemical, small-molecule microarray, 635/667 nm fluorescence, primary screen (AID 1151); details: 635 nm fluorescence, higher = more signal;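 also: Shh protein binding to compounds spotted on small-molecule microarray slides; score combines spot fluorescence intensity with signal-to-noise across triplicate slides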

Structure (SMILES)	composite z-score [1]	composite z-score [2]	composite z-score [3]	composite z-score [4]	composite z-score [5]	composite z-score [6]	z-score [7]	composite z-score (Lefty1)	composite z-score [8]	z-score [9]	composite z-score [10]	z-score [11]	z-score [12]	z-score [13]	z-score [14]	composite z-score [15]	composite z-score [16]	composite z-score (Torsin-1A (Homo sapiens) [17])	composite z-score (Torsin-1A (Homo sapiens) [18])	composite z-score [19]
COc1ccc([Si](C)(C)[C@@H]2[C@@H](CCO)O[C@]3(C(=O)N(Cc4cccc(N(C=O)c5ccccc5)c4)c4ccccc43)[C@H]2C)cc1	1.25	1.04	0.228	0.508	1.18	0.598	-0.0337	0.127	0.893	0.505 (inactive)	-0.0398	-7.17 (inactive)	0.465 (inactive)	7.39 (inactive)	-0.671 (inactive)	0.156	0.0543	0.0905	-0.004	0.98
O=C1OCCC=C[C@H]2OC34C=CCN(CCN5CCOCC5)C(=O)[C@H]3N(CCO)C(=O)[C@@H]4C12 (stereo not given in full)	1.07	-0.793	-0.379	0.236	1.11	0.785	-0.849	0.648	0.418	-0.0527 (inactive)	-0.141	0.473 (inactive)	0.329 (inactive)	-0.358 (inactive)	-0.0338 (inactive)	-0.983	-0.168	-0.23	0.0141	0.731
C=CCOC(=O)[C@@H]1[C@H]2C(=O)O[C@H](c3ccccc3)[C@H](c3ccccc3)N2[C@H](c2ccc(OCCOC(=O)[C@H]3C[C@H]4C(=O)N[C@@H](CCCC[N+](C)(C)C)C(=O)N4[C@H]3c3cccc(OCCO)c3)cc2)[C@@]12C(=O)Nc1ccc(I)cc12	1.3	1.18	0.163	0.496	1.4	1.55	-0.93	1.15	0.115	-0.138 (inactive)	0.662	-0.693 (inactive)	-0.0854 (inactive)	0.289 (inactive)	-0.464 (inactive)	0.128	0.115	0.559	0.327	1.89
Cc1ccccc1/C=C/C=O	-0.0248	-1.29	-0.3	-2.75	-0.0561	-0.134	0.795	-0.234	-0.604	0.702 (inactive)	-0.373	-0.042 (inactive)	-0.242 (inactive)	-0.204 (inactive)	0.834 (inactive)	-0.943	-0.137	-1.41	-0.62	-0.0373
CC(C)OC(=O)C1=CCC(c2cccc(Cl)c2)O1 (stereo not given)	0.872	0.291	-0.0871	0.455	-0.328	-1.59	-1.4	-1.11	0.58	2.09 (inactive)	-0.593	-5.17 (inactive)	-2.12 (inactive)	-0.471 (inactive)	-0.154 (inactive)	0.245	-0.191	1.07	-0.268	-1.49
[N-]=[N+]=NCc1ccccc1[C@H]1OC(c2ccc(OCCCO)cc2)=N[C@@]1(Cc1ccccc1)C(=O)O	1.97	0.762	0.551	0.472	1.31	1.42	-0.0378	0.195	0.611	-0.0016 (inactive)	0.631	-1.01 (inactive)	0.564 (inactive)	-1.19 (inactive)	-0.609 (inactive)	1.37	-0.0477	0.112	0.381	-0.22
COC(=O)[C@@]1(Cc2ccc(F)cc2)[C@H]2c3cc(C(=O)N(C)C)n(CCc4c[nH]c5ccc(OC)cc45)c3C[C@H]2CN1C(=O)c1ccccc1	-0.0359	1.25	0.827	1.04	-0.49	-1.09	-1.79	-1.41	1.37	0.158 (inactive)	0.325	-3.84 (inactive)	1.41 (inactive)	1.54 (inactive)	0.883 (inactive)	1.18	0.351	1.03	1.31	-1.11
O=C1NC(=O)C2C1C=CC(C(O)c1cccs1)N2Nc1ccccn1 (stereo not given)	1.23	0.532	-0.374	0.725	0.131	0.0343	0.543	0.0773	-0.0456	-1.68 (inactive)	0.0343	0.847 (inactive)	-1.39 (inactive)	-0.712 (inactive)	-1.04 (inactive)	-0.0099	-0.214	0.484	0.244	-0.0541
OCCCc1cc[n+](Cc2cccc(OC(F)(F)F)c2)cc1	1.62	1.01	0.917	0.315	1.18	0.58	-0.672	0.714	0.889	1.14 (inactive)	0.012	-1.79 (inactive)	-0.781 (inactive)	-0.374 (inactive)	1.69 (inactive)	0.274	-0.0538	1.03	1.59	1.82
CC1CC/C=C\[C@H]2OC34C=CCN(CCN5CCOCC5)C(=O)[C@H]3N(CCCCCO)C(=O)[C@@H]4C2C(=O)O1 (stereo not given in full)	-0.417	-1.44	-0.197	-1.2	-0.381	-0.206	-0.485	-0.376	-0.577	-0.115 (inactive)	0.06	0.362 (inactive)	0.658 (inactive)	0.0645 (inactive)	0.259 (inactive)	-0.488	-0.327	-0.0591	-0.352	0.322
